Source: PubChem
Rce1 inh: yeast Rce1p protease inhibitors, primary screen, biochemical, fluorescence, cell-free homogeneous | CAAX prenyl protease 2 (Saccharomyces cerevisiae (strain ATCC 204508 / S288c)), Q03530 | yeast membranes, quenched prenylated peptide cleavage fluorescence | calls only | 290,000 compounds, 0.27% hits | AID 2563, 2010;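 active = fall in fluorescence gain of 50% or more versus controls, with final raw signal at or below 3038400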;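 note: plate controls were neutral control wells for no effect and wells lacking membranes for full effect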
PfM18AAP inh: PfM18AAP inhibitors, malaria aminopeptidase, primary screen, biochemical, QFRET, recombinant enzyme; M18 aspartyl aminopeptidase (Plasmodium falciparum 3D7); inhibition, % at 7.35 µM; H-Glu-NHMec fluorogenic cleavage; 290,000 compounds, 1.2% hits; AID 1822, 2009;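 active = inhibition above the campaign mean inhibition over all tested compounds plus 3 SD, cut at about 28% in these data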;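 note: 0% = plate median of test compound wells and 100% = 2 mM ZnCl2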
FID counter: compounds displacing fluorescent DNA intercalator, primary screen, artefact control for HCV NS3 helicase inhibitor project, biochemical, FID fluorescence; DNA fluorescent intercalator displacement; inhibition, % at 7.9 µM; 290,000 compounds, 0.17% hits; AID 1845, 2009; in the data active = inhibition above about 37%;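 note: 0% = vehicle and 100% = reference compound; higher means more ethidium bromide displaced from hairpin DNA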
Kir21 block: inhibitors of mouse Kir2.1 inward-rectifier potassium channel | Inward rectifier potassium channel 2 (Mus musculus), P35561 | B-score at 10 µM | HEK293-Kir2.1, FluxOR thallium flux fluorescence; stronger effect = lower value | 310,000 compounds, 0.85% hits | AID 1672, 2009;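 active = fluorescence ratio B-score at or below minus 3 SD of library scores, with starting-brightness B-score within 2 SD, cut at about -4.2 in these data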;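 note: channel flux triggered by added potassium and thallium sulfate stimulus; B-score of peak minus minimum fluorescence over baseline after thallium stimulus; more negative B-score means stronger Kir2.1 block with less thallium influx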
Target sequence (P35561 whole entry, looked up): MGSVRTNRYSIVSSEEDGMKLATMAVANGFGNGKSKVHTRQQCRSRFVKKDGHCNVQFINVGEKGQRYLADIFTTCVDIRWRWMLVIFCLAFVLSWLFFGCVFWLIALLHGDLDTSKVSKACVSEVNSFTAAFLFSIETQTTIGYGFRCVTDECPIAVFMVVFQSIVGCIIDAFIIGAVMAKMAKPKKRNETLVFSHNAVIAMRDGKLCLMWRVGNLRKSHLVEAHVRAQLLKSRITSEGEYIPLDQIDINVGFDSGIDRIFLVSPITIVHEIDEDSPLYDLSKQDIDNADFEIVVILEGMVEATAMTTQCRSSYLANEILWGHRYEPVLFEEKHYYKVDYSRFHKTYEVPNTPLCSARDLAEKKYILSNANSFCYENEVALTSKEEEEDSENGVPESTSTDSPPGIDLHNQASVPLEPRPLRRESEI
Active calls of the source: *; i = inactive; u = inconclusive; x = not tested or not shown; + = active, no number. Only some compounds are listed: those with a hit (about 2.3% of all), similar ones and a draw of the others.

SMILES	Rce1 inh	PfM18AAP inh	FID counter	Kir21 block
O=[N+]([O-])c1ccc2c(c1)N([O-])C1(CCCCC1)[N+]2=O	x	9.4	-8.5	x
CC1(c2ccncc2)Nc2ccccc2-c2nc3ccccc3n21 (configuration not stated)	+	-2.4	-5.7	1.16
O=S(=O)(c1ccccc1)N1CCN=C1SCc1cccnc1	i	9.3	4.3	-4.24*
Cc1cc(NS(=O)(=O)c2ccccc2)c(C)c(Cl)c1O	i	x	x	-5.81*
CCOc1ccc(S(=O)(=O)NCCC(=O)NCCOc2ccccc2OC)cc1	i	x	x	-0.13
C=CCOc1ccc(-c2n[nH]c(=S)o2)cc1	+	0.2	-1.6	1.15
COc1cc(CNCCc2ccccc2)cc(Cl)c1OCc1ccccc1	i	-5.1	23.9	-13.4*
CN1CCN(CCCNC(=O)c2cc3c(-c4ccc(Cl)cc4)nn(C)c3s2)CC1	+	1.0	29.1	-2.22
COC(=O)c1ccc(NC(=O)CCC(=O)c2ccc(F)cc2)cc1	i	0.2	-14.7	0.88
Cc1ccc(N=Nc2c(N)[nH]n3c(=O)cc(C)nc23)cc1	i	31.2*	-9.4	1.14
CCCCNCC#CCOc1cc(C)ccc1C(C)C	i	-0.2	21.0	-4.69*
CC(/C=C1\SC(=S)N(CCCC(=O)Nc2ccc(C(=O)O)c(O)c2)C1=O)=C\c1ccccc1	i	-31.4	38.5*	0
Nc1nc(-c2cccs2)c(CC(=O)O)s1	i	9.7	-7.8	-0.53
CCOc1ccccc1OCCCCCc1c(C)n[nH]c1C	i	3.6	-29.1	-4.81*
C#CCNC(=O)C1=C[C@@H](C(C)(C)C)C[C@@H](OCc2ccc(CO)cc2)O1	i	4.6	-30.8	-2
CCOC(=O)c1c(NC(C)=O)sc2c(OCC(O)CNC(C)(C)C)c(Br)ccc12 (configuration not stated)	i	-13.2	22.1	-6.06*
CCCN(CC1CCCO1)C(=O)c1cc(COc2ccc(F)cc2F)on1 (configuration not stated)	i	-4.9	-21.6	-1.48
CN=c1scc(-c2ccc([N+](=O)[O-])cc2)n1/N=C/c1ccco1	i	7.8	-0.3	-2.4
CN(CC(=O)Nc1ccccc1Br)C(=O)c1cc2c(s1)CCCCC2	i	x	x	1.44
CCOC(=O)C1(CCc2ccccc2)CCN(Cc2ccc(OC)cc2)CC1	i	7.5	24.2	-5.22*
CCc1nc(C)cn1S(=O)(=O)c1cc(C)c(OC)cc1C	i	-6.5	-4.2	-5.23*
COc1ccc(-c2cc(C(F)(F)F)nc(SCC(=O)N(C)Cc3cn(C)nc3C)n2)cc1OC	+	-12.7	-43.7	0.2
CC(C)(C)C1CCC(=O)N(CCOc2ccccc2)CC1 (configuration not stated)	i	-0.3	-33.1	-5.63*
COC(=O)CSC1=C(C#N)C(c2ccc3c(c2)OCO3)C2=C(CCCC2=O)N1 (configuration not stated)	i	19.7	-7.0	0.2
CCN1c2ccccc2-c2nc3ccccc3n2C1c1ccco1 (configuration not stated)	u	-0.6	-9.7	-6.37*
SMILES	Rce1 inh	PfM18AAP inh	FID counter	Kir21 block
Nc1c2c(nc3sc4c(c13)CCCCC4)CCCCC2	i	-3.4	-2.2	-1.08
Cc1ccc(OCCCCN2CCCCC2)c(C)c1	i	-11.6	4.4	0.68
Cc1cnc(C(=O)NNC(=O)c2ccc(Br)cc2)cn1	i	x	x	4.32
O=S(=O)(c1ccc(Cl)c(Cl)c1)c1snnc1-c1ccccc1	i	0.2	0.5	-4.25*
COc1ccc(-c2cc(C(F)(F)F)nc(SCC(=O)NCc3cnn(C)c3C)n2)cc1OC	+	0.9	-11.3	1.14
COCCNC(=S)N(CCc1c(C)[nH]c2ccccc12)Cc1ccco1	i	3.7	-17.3	-4.66*
CN1c2ccccc2-c2nc3ccccc3n2C1c1ccccn1 (configuration not stated)	u	6.3	-12.9	-0.79
COc1ccc(OC)c(NC(=O)Nc2ccccc2C)c1	i	3.7	-2.9	-0.05
Cc1c(O)ccc(NS(=O)(=O)c2ccccc2)c1C	i	-47.5	-0.7	-1.99
COc1cccc(CC(=O)Nc2ccccc2N2CCCC2)c1	i	2.4	-18.9	-6.74*
CC(C)(C)C(=O)C[n+]1ccc(C(N)=O)cc1	+	-7.4	-0.9	0.87
COc1cc(CNCCc2ccccc2)cc(Br)c1OCC(=O)Nc1ccccc1C	i	-1.7	43.8*	-10.8*
COc1ccc(N2CC(C(=O)Nc3nc4ccc(S(C)(=O)=O)cc4s3)CC2=O)cc1 (configuration not stated)	i	-8.1	-20.7	-0.48
OC(COc1ccc(Cl)cc1)CN1CCC(Cc2ccccc2)CC1 (configuration not stated)	i	-1.1	20.7	-0.48
CCOc1cc(CNCCO)cc(Br)c1OCc1ccccc1Cl	i	1.4	28.6	-8.98*
Cc1ccc(NC(=O)CCNS(=O)(=O)c2ccccc2F)cc1S(=O)(=O)N1CCOCC1	i	x	x	-0.19
CN1C(=O)N(c2ccccc2)C(Nc2nncs2)C1(C)C (configuration not stated)	i	-2.3	-3.6	-0.02
COC(=O)[C@H](CC(C)C)NCc1cccc(CN[C@@H](CC(C)C)C(=O)OC)c1	i	8.0	-1.1	-4.28*
Cc1ccc(S(=O)(=O)Nc2cc(C)c(O)cc2C)cc1	i	-32.3	3.0	-4.93*
CC(OC(=O)Cc1c[nH]c2ccccc12)C(=O)Nc1ccccc1F (configuration not stated)	i	x	x	-5.67*
CCn1cc(CCCC(=O)NCc2ccc(OC)cc2)c2ccccc21	i	3.8	-34.9	-2.46
O=C(c1ccc(F)c(F)c1)N1CCC2(CC1)NCCc1[nH]cnc12	i	-7.2	2.9	-0.19
COc1ccc(NC(=O)c2sccc2SCc2cccc(C(F)(F)F)c2)cc1	i	3.2	-9.0	-4.51*
Cc1noc(C)c1CSCC(=O)Nc1nc2ccc(F)cc2s1	i	x	x	-0.59
COC(=O)C1CCN(c2ccc([N+](=O)[O-])cc2)CC1	i	3.5	-2.4	1.5
S=C(NCCCN1CCOCC1)N(Cc1ccccc1)Cc1ccccc1	i	-7.0	7.1	0.05
COc1ccc(C)cc1NC(=O)CN1C(=O)COc2ccc(S(=O)(=O)N3CCOCC3)cc21	+	-1.3	-32.2	-1.01
